Laboratory results: the supplement of paper PMC10849652
The full data set covers some 7,900 targets. This sample favours those with a hit. About 0.6% of all pairs of compound and target were hits.

Compound: CN(C)CC(=O)Nc1ccc2[nH]c(=O)c3ccccc3c2c1
Test: log2 fold change, soluble protein after heating vs DMSO (PISA); higher = thermal stabilisation; K562 cells, 10 uM, 30 min; active = over 0.2 and 3.5 SD of the protein, either way, in both replicates (recomputed)
Summary of the method: (§1)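 K562 cells at 2×10^6 cells/mL were treated for 30 min with 10 μM compound, and aliquots were heated for 3 min over 48°C-58°C before pooling. Extraction used PBS with 0.5% NP-40 at 4°C, and soluble protein was the supernatant after 21,000xg for 90 min, measured by TMTpro 16plex LC-MS/MS with channel sums equalised. Thermal stability values, relative to control samples and from duplicates, are log2 fold changes.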

UniProt Q7L1V2, sequence (Q7L1V2 whole entry, looked up): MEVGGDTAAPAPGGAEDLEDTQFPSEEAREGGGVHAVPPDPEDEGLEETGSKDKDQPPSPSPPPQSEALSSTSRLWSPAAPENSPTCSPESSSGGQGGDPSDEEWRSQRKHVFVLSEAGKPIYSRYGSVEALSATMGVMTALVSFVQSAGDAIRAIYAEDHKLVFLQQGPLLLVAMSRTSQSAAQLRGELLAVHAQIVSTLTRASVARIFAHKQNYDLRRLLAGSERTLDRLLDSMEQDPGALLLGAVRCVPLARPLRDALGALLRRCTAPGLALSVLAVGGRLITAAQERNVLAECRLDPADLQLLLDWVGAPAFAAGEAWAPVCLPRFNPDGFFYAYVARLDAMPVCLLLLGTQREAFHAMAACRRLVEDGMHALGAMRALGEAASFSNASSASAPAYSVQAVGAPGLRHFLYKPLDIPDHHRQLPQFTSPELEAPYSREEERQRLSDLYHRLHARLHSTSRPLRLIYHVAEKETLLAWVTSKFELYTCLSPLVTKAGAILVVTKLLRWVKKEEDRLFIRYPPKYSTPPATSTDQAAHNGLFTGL
UniProt Q12769, sequence (Q12769 whole entry, looked up): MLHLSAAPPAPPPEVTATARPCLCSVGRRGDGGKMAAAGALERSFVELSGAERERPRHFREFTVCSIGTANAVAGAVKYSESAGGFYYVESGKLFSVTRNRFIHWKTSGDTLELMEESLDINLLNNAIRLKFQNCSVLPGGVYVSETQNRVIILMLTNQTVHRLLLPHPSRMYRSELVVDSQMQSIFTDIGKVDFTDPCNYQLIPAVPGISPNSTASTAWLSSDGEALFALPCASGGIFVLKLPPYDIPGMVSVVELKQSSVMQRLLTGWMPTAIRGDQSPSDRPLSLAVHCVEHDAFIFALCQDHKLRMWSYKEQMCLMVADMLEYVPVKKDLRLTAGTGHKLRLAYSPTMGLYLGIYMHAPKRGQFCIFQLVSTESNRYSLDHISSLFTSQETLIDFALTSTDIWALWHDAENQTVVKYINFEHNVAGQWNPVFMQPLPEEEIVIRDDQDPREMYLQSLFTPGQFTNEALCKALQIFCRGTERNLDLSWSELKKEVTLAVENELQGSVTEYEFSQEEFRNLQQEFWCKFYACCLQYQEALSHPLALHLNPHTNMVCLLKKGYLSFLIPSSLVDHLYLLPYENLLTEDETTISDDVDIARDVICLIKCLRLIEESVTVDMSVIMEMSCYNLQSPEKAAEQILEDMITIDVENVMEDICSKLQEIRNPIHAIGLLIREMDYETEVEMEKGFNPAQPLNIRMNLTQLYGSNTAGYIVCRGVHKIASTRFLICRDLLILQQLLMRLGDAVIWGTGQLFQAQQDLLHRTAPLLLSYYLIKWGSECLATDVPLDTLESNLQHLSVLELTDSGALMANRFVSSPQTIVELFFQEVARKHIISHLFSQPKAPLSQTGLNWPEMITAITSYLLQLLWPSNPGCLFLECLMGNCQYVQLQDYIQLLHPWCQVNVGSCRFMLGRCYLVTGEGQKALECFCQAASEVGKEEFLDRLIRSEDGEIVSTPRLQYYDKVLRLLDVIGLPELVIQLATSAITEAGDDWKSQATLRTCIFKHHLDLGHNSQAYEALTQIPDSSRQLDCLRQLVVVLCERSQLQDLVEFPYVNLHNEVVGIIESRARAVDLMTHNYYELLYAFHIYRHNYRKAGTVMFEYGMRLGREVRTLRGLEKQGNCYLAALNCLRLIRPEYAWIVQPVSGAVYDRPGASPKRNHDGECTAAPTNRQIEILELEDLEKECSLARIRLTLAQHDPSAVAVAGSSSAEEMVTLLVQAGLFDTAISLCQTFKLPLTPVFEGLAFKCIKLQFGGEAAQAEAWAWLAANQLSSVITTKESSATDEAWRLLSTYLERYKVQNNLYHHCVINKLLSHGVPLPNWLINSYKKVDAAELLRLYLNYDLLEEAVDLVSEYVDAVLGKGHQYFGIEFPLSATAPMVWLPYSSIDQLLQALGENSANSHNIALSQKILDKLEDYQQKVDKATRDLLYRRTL
UniProt Q330K2, sequence (Q330K2 whole entry, looked up): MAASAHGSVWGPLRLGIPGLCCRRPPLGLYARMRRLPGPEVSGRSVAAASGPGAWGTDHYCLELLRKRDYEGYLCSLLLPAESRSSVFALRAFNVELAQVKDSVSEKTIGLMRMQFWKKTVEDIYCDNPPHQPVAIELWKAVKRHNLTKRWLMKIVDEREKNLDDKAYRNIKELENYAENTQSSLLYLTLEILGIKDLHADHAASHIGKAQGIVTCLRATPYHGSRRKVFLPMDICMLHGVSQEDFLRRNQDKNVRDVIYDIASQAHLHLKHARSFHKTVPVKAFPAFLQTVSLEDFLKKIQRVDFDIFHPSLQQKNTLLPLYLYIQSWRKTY
UniProt P68402, sequence (P68402 whole entry, looked up): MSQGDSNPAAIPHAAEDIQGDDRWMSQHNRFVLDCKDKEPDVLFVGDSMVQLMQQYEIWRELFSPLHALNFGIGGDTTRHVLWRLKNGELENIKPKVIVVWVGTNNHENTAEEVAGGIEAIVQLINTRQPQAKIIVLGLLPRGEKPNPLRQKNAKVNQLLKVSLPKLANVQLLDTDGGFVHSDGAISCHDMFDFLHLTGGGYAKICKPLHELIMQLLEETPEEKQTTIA
UniProt P46934, sequence (P46934 whole entry, looked up): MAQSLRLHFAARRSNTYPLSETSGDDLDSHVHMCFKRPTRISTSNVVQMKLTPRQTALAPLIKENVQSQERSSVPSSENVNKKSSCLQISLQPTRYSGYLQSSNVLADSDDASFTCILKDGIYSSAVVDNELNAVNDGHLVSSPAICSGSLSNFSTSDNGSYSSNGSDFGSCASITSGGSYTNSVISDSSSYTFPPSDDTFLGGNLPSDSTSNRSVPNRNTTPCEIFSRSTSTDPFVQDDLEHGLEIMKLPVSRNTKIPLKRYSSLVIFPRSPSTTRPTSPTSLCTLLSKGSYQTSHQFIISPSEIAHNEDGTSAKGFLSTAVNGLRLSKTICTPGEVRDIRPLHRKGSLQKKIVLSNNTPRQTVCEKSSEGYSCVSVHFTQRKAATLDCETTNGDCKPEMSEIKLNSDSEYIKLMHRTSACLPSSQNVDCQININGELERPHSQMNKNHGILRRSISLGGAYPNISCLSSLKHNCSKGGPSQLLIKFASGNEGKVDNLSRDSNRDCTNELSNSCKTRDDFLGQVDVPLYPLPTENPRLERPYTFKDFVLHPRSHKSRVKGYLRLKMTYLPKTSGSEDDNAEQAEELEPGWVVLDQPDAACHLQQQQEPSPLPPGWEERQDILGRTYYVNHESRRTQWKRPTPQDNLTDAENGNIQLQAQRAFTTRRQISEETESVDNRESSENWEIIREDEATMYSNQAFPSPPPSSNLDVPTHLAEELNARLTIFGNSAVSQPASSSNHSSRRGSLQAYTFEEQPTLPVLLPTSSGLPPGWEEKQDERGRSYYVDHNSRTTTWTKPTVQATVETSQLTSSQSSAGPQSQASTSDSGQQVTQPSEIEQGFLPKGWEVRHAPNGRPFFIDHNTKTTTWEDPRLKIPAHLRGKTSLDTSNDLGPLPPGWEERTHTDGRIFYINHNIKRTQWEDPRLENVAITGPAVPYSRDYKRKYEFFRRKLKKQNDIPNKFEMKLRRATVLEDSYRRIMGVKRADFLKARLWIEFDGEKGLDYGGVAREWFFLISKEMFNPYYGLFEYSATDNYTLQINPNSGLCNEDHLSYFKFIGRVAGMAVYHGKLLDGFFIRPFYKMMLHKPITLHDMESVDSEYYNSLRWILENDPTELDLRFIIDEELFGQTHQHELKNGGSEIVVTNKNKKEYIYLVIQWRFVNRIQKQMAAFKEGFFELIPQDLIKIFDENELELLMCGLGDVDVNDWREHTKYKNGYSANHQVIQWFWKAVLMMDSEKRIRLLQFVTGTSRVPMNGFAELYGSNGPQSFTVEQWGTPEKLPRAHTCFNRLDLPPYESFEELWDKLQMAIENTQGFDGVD
UniProt O14524, sequence (O14524 whole entry, looked up): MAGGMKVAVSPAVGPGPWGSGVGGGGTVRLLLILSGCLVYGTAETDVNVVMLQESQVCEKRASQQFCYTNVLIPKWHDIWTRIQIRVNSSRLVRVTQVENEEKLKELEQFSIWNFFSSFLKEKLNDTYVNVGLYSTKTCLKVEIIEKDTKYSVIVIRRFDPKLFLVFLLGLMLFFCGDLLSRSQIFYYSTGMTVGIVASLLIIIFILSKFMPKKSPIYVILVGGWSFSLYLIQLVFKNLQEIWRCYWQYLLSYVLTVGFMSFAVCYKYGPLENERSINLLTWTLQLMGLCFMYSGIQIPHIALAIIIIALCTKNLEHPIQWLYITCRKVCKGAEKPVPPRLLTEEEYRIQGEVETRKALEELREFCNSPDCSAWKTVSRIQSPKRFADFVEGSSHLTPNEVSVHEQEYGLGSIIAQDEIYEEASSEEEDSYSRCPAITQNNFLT
UniProt Q9NZT2, sequence (Q9NZT2 whole entry, looked up): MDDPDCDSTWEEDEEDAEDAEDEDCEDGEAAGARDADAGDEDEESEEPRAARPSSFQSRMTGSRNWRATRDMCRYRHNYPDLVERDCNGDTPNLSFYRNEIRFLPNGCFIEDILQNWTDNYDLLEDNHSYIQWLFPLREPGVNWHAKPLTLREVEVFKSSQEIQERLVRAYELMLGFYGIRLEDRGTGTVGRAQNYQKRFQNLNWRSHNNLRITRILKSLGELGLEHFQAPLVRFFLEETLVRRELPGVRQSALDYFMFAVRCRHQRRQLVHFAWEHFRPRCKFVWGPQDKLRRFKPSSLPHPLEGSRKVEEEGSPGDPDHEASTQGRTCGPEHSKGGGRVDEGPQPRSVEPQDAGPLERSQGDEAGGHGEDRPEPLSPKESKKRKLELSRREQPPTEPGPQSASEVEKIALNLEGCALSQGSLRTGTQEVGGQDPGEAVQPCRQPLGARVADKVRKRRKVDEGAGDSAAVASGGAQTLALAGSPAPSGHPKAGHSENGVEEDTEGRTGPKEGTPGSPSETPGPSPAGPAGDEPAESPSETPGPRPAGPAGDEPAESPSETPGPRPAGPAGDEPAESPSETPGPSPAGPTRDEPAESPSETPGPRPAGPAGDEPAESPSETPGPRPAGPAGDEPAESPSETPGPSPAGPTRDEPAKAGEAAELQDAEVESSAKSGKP

log2 fold change, inactive:
MON1B (UniProt Q7L1V2) -0.024
NEMP1 (UniProt O14524) -0.003
NDUFAF6 (UniProt Q330K2) -0.078
NFATC3 (UniProt Q12968) 0.049
MRPS15 (UniProt P82914) -0.01
NUP160 (UniProt Q12769) 0.007
NEU1 (UniProt Q99519) 0.012
OGFR (UniProt Q9NZT2) 0.142
NBN (UniProt O60934) 0.061
MYH10 isoform 3 (UniProt P35580) 0.024
MRPS24 (UniProt Q96EL2) 0
NOP2 isoform 4 (UniProt P46087) -0.346
NEDD4 isoform 4 (UniProt P46934) 0.015
NOLC1 isoform 2 (UniProt Q14978) -0.048
PAFAH1B2 (UniProt P68402) -0.009

Compound: CN(CCOC1=CC=C(C=C1)C[C@H]2C(=O)NC(=O)S2)C3=CC=CC=N3 (racemic) [rosiglitazone]
Test: as above
Summary of the method: as §1

log2 fold change, inactive:
NUDCD2 (UniProt Q8WVJ2) 0.093
NA, A0A096LPI6 -0.019
NAP1L1 (UniProt P55209) 0.014
NCL (UniProt P19338) -0.194
NUP107 (UniProt P57740) 0.057
MRPL46 (UniProt Q9H2W6) -0.017
MRPS22 (UniProt P82650) -0.006
MSTO1 (UniProt Q9BUK6) 0.119
NOL11 (UniProt Q9H8H0) -0.025
NFYC (UniProt Q13952) 0.059
MTMR14 (UniProt Q8NCE2) 0.026
NISCH (UniProt Q9Y2I1) 0.103
NAPG (UniProt Q99747) 0.088
NDUFA4 (UniProt O00483) -0.026
NUMB (UniProt P49757) 0.053
MRPS18B (UniProt Q9Y676) -0.069
NUP85 (UniProt Q9BW27) 0.019
MTHFD1 (UniProt P11586) 0.024
NOSIP (UniProt Q9Y314) 0.052
NECTIN2 (UniProt Q92692) -0.023
NUP205 (UniProt Q92621) 0.041
NFATC2IP (UniProt Q8NCF5) 0.041
NRF1 isoform 4 (UniProt Q16656) 0.1
MRPS12 (UniProt O15235) 0.063
MON1B (UniProt Q7L1V2) 0.016
NEMP1 (UniProt O14524) 0.048
NDUFAF6 (UniProt Q330K2) 0.134
NFATC3 (UniProt Q12968) 0.068
MRPS15 (UniProt P82914) 0.032
NUP160 (UniProt Q12769) 0.03
NEU1 (UniProt Q99519) 0.032
OGFR (UniProt Q9NZT2) 0.007
NBN (UniProt O60934) 0.034
MYH10 isoform 3 (UniProt P35580) 0.022
MRPS24 (UniProt Q96EL2) -0.026
NOP2 isoform 4 (UniProt P46087) -0.056
NEDD4 isoform 4 (UniProt P46934) 0.065
NOLC1 isoform 2 (UniProt Q14978) -0.018
PAFAH1B2 (UniProt P68402) 0

Compound: CN1C2=C(C3=C1C(=O)N(N=C3)CC4=CC(=CC=C4)N)SC(=C2)S(=O)C
Test: as above
Summary of the method: as §1

log2 fold change, inactive:
NUDCD2 (UniProt Q8WVJ2) 0.023
NA, A0A096LPI6 -0.03
NAP1L1 (UniProt P55209) 0.003
NCL (UniProt P19338) 0.393
NUP107 (UniProt P57740) 0.053
MRPL46 (UniProt Q9H2W6) 0.061
MRPS22 (UniProt P82650) 0.084
MSTO1 (UniProt Q9BUK6) -0.057
NOL11 (UniProt Q9H8H0) -0.028
NFYC (UniProt Q13952) -0.063
MTMR14 (UniProt Q8NCE2) 0.022
NISCH (UniProt Q9Y2I1) 0.086
NAPG (UniProt Q99747) 0
NDUFA4 (UniProt O00483) 0.018
NUMB (UniProt P49757) -0.007
MRPS18B (UniProt Q9Y676) -0.01
NUP85 (UniProt Q9BW27) -0.038
MTHFD1 (UniProt P11586) -0.057
NOSIP (UniProt Q9Y314) 0.109
NECTIN2 (UniProt Q92692) -0.063
NUP205 (UniProt Q92621) -0.041
NFATC2IP (UniProt Q8NCF5) -0.008
NRF1 isoform 4 (UniProt Q16656) -0.084
MRPS12 (UniProt O15235) 0.091
MON1B (UniProt Q7L1V2) -0.011
NEMP1 (UniProt O14524) 0.01
NDUFAF6 (UniProt Q330K2) -0.014
NFATC3 (UniProt Q12968) 0.036
MRPS15 (UniProt P82914) 0.049
NUP160 (UniProt Q12769) -0.033
NEU1 (UniProt Q99519) 0.015
OGFR (UniProt Q9NZT2) -0.027
NBN (UniProt O60934) -0.043
MYH10 isoform 3 (UniProt P35580) -0.064
MRPS24 (UniProt Q96EL2) -0.004
NOP2 isoform 4 (UniProt P46087) 0.546
NEDD4 isoform 4 (UniProt P46934) -0.01
NOLC1 isoform 2 (UniProt Q14978) 0.026
PAFAH1B2 (UniProt P68402) -0.037
